Results as given in PubChem BioAssay AID1850 (Southern Research Specialized Biocontainment Screening …, 2009).
Out of some 310,000 compounds screened, about 1,000 (0.32%) were called active. No rule for the calls is given here. Only a sample is shown. Measured potencies and affinities stand elsewhere.

test: Inhibition of PhoP regulon, Salmonella typhi GFP reporter cells, confirmation, 4 h (AID 1850); settings: Salmonella Typhi PhoP-promoter GFP reporter, fluorescence, at 50 µM, active compounds read high;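 also: 0% = induced wells with vehicle and 100% = uninduced wells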

Structure (SMILES) | inhibition
CCn1cc(CN2CCC(C(=O)Nc3cccc(-c4cccc(OC)c4)c3)CC2)cn1 | -5.91% (inactive)
CN1CCN(C(=O)/C(=C\c2ccccc2)c2ccccc2)CC1 | 3.28% (inactive)
Cc1cccc(-n2cc(-c3ccccc3)c3c(=O)[nH]cnc32)c1 | -10.3% (inactive)
COc1ccc(CCNC(=O)CN(c2cccc([N+](=O)[O-])c2)S(C)(=O)=O)cc1 | -12% (inactive)
Cc1ccccc1C(=O)N1CCN(S(=O)(=O)c2ccccc2)CC1 | -4.37% (inactive)
O=C(CSc1nnc(SCc2ccccc2Cl)s1)N/N=C/c1ccc(C(=O)O)cc1 | -6.94% (inactive)
COC(=O)c1cc(S(=O)(=O)N2CCN(c3ccccc3F)CC2)c[nH]1 | -1.3% (inactive)
O=C1CSC(=S)N1c1cccc(Cl)c1 | -2.26% (inactive)
O=C(O)c1cccc(N2C(=O)CSC2=S)c1 | 65.1% (inactive)
Cc1cc(NC(=O)NN2CCOCC2)nn1-c1c(Cl)cccc1Cl | -1.26% (inactive)
Nc1nc(SCC(=O)Nc2ccc([N+](=O)[O-])cc2)[nH]c(=O)c1NC(=O)c1ccc(Br)o1 | -2.49% (inactive)
c1cncc(-c2nnc(SCc3cccc4ccccc34)o2)c1 | 8.54% (inactive)
c1ccc2c3c([nH]c2c1)-c1[nH]ncc1CC3 | -5.34% (inactive)
Cc1ccc2[nH]c3c(c2c1)CCc1cn[nH]c1-3 | -6.69% (inactive)
Cc1ccc2c(c1)C1C3CCC(C3)C1S(=O)N2 (stereo not given) | -0.67% (inactive)
COc1cc2ccccc2cc1C(=O)Nc1cccnc1 | -16.1% (inactive)
Nc1nnc(Cc2ccc(Cl)cc2Cl)s1 | -0.54% (inactive)
Cc1nc(N)c(Cc2ccccc2F)c(N)n1 | 8.16% (inactive)
Clc1ccc(Cc2ccc(Cl)nn2)c(Cl)c1 | -3.15% (inactive)
Nc1nc(-c2ccccn2)nc(N)c1Cc1ccc(Cl)cc1Cl | -4% (inactive)

Structure (SMILES) | inhibition
CCOC(=O)C1(Cc2cccc(OC)c2)CCN(Cc2cnc(SC)nc2)CC1 | -3.1% (inactive)
CC(/C=C/c1ccc2c(c1)OCO2)=N/NC(=O)COc1ccc(C)cc1 | -7.1% (inactive)
CS(=O)(=O)c1ccc(Cl)c(NC(=O)COC(=O)/C=C/c2cnc3ccccc3n2)c1 | 5.47% (inactive)
O=C(Nc1nc(-c2ccccn2)cs1)c1ncc(Cl)c(Cl)c1Cl | -0.4% (inactive)
O=C(Nc1nc(-c2cccs2)cs1)c1ccc(Cl)s1 | -14% (inactive)
O=C(Nc1nc(-c2ccccn2)cs1)c1ccco1 | 2.93% (inactive)
Cc1csc(NC(=O)c2ccc(Br)s2)n1 | 11.7% (inactive)
COC(=O)C(Cc1ccccc1)N1CCS(=O)(=O)CC1 (stereo not given) | 9.2% (inactive)
CCCCOc1ccc(/C(O)=C2/C(=O)C(=O)N(CCN(C)C)C2c2ccc(O)c(OC)c2)cc1 (stereo not given) | -11.8% (inactive)
O=C(Nc1ccccn1)c1ccc2c(c1)S(=O)(=O)c1ccccc1C2=O | -0.07% (inactive)
COc1ccccc1CNc1cc(C)ccc1C | 4.32% (inactive)
COc1ccc(CCN(Cc2nc3ccccc3c(=O)[nH]2)C(=O)C2CC2)cc1 | -4.16% (inactive)
Cc1ccc(C(=O)N/C(=C\c2ccc(-c3ccccc3[N+](=O)[O-])o2)C(=O)NCCCN(C)C)cc1 | -1.46% (inactive)
CN(C)CCCNC(=O)/C(=C\c1ccc(-c2ccc(Br)cc2)o1)NC(=O)c1ccccc1 | 22.2% (inactive)
Cc1ccc(C(=O)N/C(=C\c2ccc(-c3cccc([N+](=O)[O-])c3)o2)C(=O)NCCCN(C)C)cc1 | 16.2% (inactive)
CN(C)CCNC(=O)/C(=C/c1ccc(-c2cccc(Cl)c2)o1)NC(=O)c1ccccc1 | 20.4% (inactive)
CN(C)CCCNC(=O)/C(=C/c1ccc(-c2ccc([N+](=O)[O-])cc2)o1)NC(=O)c1ccccc1 | 8.87% (inactive)
Cc1ccc(C(=O)N/C(=C/c2ccc(-c3ccc([N+](=O)[O-])cc3)o2)C(=O)NCCCN(C)C)cc1 | -1.29% (inactive)
Cn1c(=O)oc2cc(S(=O)(=O)NCc3ccccn3)ccc21 | 0.2% (inactive)
Cc1cc(C)cc(NC(=S)/N=C(\N)Nc2nc(C)c3ccccc3n2)c1 | -5.71% (inactive)

Structure (SMILES) | inhibition
Cc1ccc(COC(=O)c2ccc3ccccc3n2)cc1 | -0.98% (inactive)
O=C(Cc1ccc(F)cc1)c1ccc(O)cc1O | -11.9% (inactive)
COc1ccc(CC(=O)c2ccc(O)cc2O)cc1 | -0.72% (inactive)
C=CCOCCN1C(=O)C2C(c3ccccc3)C=CC(c3ccccc3)C2C1=O (stereo not given) | 5.25% (inactive)
CCc1nnc(NC(=O)[C@@H]2CCCN2S(=O)(=O)c2ccc3c(c2)OCCO3)s1 | -7.63% (inactive)
CN1CCN(CCCN2c3ccccc3Sc3ccc(C(F)(F)F)cc32)CC1 | 5.34% (inactive)
CN1CCN(CCCN2c3ccccc3Sc3ccc(S(=O)(=O)N(C)C)cc32)CC1 | 0.8% (inactive)
OCCN1CCN(CCCN2c3ccccc3Sc3ccc(Cl)cc32)CC1 | 4.15% (inactive)
CN1CCCC(CN2c3ccccc3Sc3ccccc32)C1 (stereo not given) | -0.92% (inactive)
CN1CCCCC1CCN1c2ccccc2Sc2ccc(S(C)=O)cc21 (stereo not given) | 0.68% (inactive)
CN1CCN(CCC(=O)N2c3ccccc3Sc3ccc(Cl)cc32)CC1 | -0.99% (inactive)
O=C(Nc1cccc(-n2cccn2)c1)C1CCCN(Cc2cccc(F)c2F)C1 (stereo not given) | -4.31% (inactive)
N/C(=N\OC(=O)c1ccc(Br)cc1)c1ccncc1 | 5.21% (inactive)
COc1ccc(OC)c(S(=O)(=O)N2CCC(C(=O)NCc3ccc4c(c3)OCO4)CC2)c1 | -8.79% (inactive)
Cc1ccc2cc(CCNC(=O)c3cccs3)c(=O)[nH]c2c1C | 3.08% (inactive)
CCOc1ccc(S(=O)(=O)N2CCN(C(=O)c3ccc(-n4cncn4)c([N+](=O)[O-])c3)CC2)cc1 | -1.56% (inactive)
COc1ccc(N2CCN(C(c3cccs3)C(C)NS(C)(=O)=O)CC2)cc1 (stereo not given) | -6.29% (inactive)
Cc1nc(N)nc(Cl)c1Cc1ccc(Cl)cc1 | -7.07% (inactive)
COc1ccc(Cc2c(C)nc(N)nc2Cl)cc1 | -7.38% (inactive)
CCCCN(C)CCNC(=O)c1cc2cc3ccc(OC)cc3nc2o1 | 7.2% (inactive)
